The source of these data is PubChem BioAssay (NCATS).

A short description of test [1]: Cell Viability - HUV-EC-C (AID 542).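 Also: cells exposed to compound for 40 hours; % is scaled to controls: 0 for no effect and ±100 for the full control effect; nearly all actives have a fitted effect of over 35% in size.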 In short, it runs like this: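 Decrease in cellular ATP, quantified by luciferase luminescence, reflects toxicity in normal human vascular endothelial HUV-EC-C cells given compound for 40 hr in complete culture medium. Values are AC50s from concentration-response curves.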
Test [2] can be described thus: Cellular Toxicity (caspase-3) Mesangial (AID 660).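 Also: combined caspase 3 and 7 activity read by Caspase-Glo luminescence; cells exposed to compound for 16 h before the caspase read.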 In short, it runs like this:
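Concentration-response qHTS: compound-induced rise in caspase 3/7 luminescence in human mesangial cells after 16 h, normalized to DMSO and 100 uM tamoxifen controls.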

Test [3] is described as follows: Cellular Toxicity (caspase-3) Hek293 (AID 664).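 Also: cells exposed to compound for 16 h at 37 °C before readout.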 The conditions noted are these: HEK293 caspase-3 activation, DMSO = 0%, 100 µM tamoxifen = 100%; at 92.2 µM (top of the series). An outline of the steps: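 Activation of caspase-3/7 is measured as increased luminescence from cleaved peptide-aminoluciferin substrate in HEK293 cells treated 16 hours at 37 °C. AC50 values come from Hill-equation fits of concentration-response data.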

Test [4] in a line: Cellular Toxicity (caspase-3) NIH 3T3 (AID 666).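 Also: caspase signal read after 16 h compound exposure; 0% = DMSO basal and 100% = 100 µM tamoxifen stimulation.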 An outline of the steps: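 Concentration-response qHTS in NIH 3T3 mouse fibroblasts scores caspase-3/7 activation as rising luminescence after 16 hr compound exposure. Signals are scaled between DMSO-only and 100 uM tamoxifen.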
A short description of test [5]: MultiTox-Fluor Cytotoxicity Assay - LYMP1-002 - Live Cells (AID 955).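 Also: cells exposed to compound for 16 hours; % is scaled to controls: 0 for no effect and ±100 for the full control effect.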 An outline of the steps: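 Cytotoxicity in the human lymphoblastoid line LYMP1-002 is measured as loss of live-cell protease activity after 16 h treatment in complete culture medium. AC50 is derived from Hill-equation fits of qHTS concentration-response data.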
Test [6] can be described thus: Cell Viability - LYMP1-003 - Assay at 40 hr (AID 964). Also: % is scaled to controls: 0 for no effect and ±100 for the full control effect; nearly all actives have a fitted effect of over 60% in size. An outline of the steps: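 This qHTS cytotoxicity screen treats human lymphoblastoid cells (LYMP1-003) with compounds for 40 hr and quantifies cellular ATP via luciferase luminescence.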
Test [7] is described as follows: Cell Viability - LYMP2-004 (AID 966).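 Also: plate controls were DMSO only for no effect and tetraoctylammonium bromide control for full effect; nearly all actives have a fitted effect of over 65% in size.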 In short, it runs like this: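 Acute toxicity is scored as a concentration-dependent drop in intracellular ATP, quantified by luciferase luminescence, in human lymphoblastoid cells exposed to compound for 24 hr. AC50 derives from Hill-equation modelling.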
Test [8] can be described thus: Cell Viability - LYMP2-009 (AID 968).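 Also: cells exposed to compound for 24 h at 37 °C; 0% = DMSO alone and the full-kill end = tetraoctylammonium bromide at 92 µM; nearly all actives have a fitted effect of over 55% in size.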
Test [9] in a line: Cell Viability - LYMP2-011 (AID 969).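 Also: 0% = DMSO only and full inhibition = 92 µM tetraoctylammonium bromide; nearly all actives have a fitted effect of over 60% in size.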 In short, it runs like this: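 Acute toxicity is scored as a concentration-dependent drop in intracellular ATP of a human lymphoblastoid line after 24 hr treatment. Values are AC50s modeled with the Hill equation.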
The nature of test [10]: Cell Viability - LYMP2-017 (AID 972).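 Also: cells exposed to compound for 24 hours at 37 °C; % is scaled to controls: 0 for no effect and ±100 for the full control effect; nearly all actives have a fitted effect of over 55% in size.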 In short, it runs like this:
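Steps: plate 2500 lymphoblastoid cells per well; incubate 5 hr at 37 C; add compound across a concentration series and incubate 24 hr at 37 C; add CellTiter-Glo and read luminescence after 30 min at room temperature; fit Hill curves for AC50.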

The nature of test [11]: Cell Viability - LYMP2-025 (AID 976).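 Also: cells exposed to compound for 24 h at 37 °C; plate controls were DMSO only for no effect and tetraoctylammonium bromide control for full effect.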 In short, it runs like this: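 In qHTS format, LYMP2-025 lymphoblastoid cells in complete culture medium received compound for 24 hr; ATP-based CellTiter-Glo signal gave viability, with AC50 derived by Hill equation.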
Test [12] can be described thus: Cell Viability - LYMP2-026 (AID 989).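 Also: cells exposed to compound for 24 h at 37 °C; % is scaled to controls: 0 for no effect and ±100 for the full control effect; nearly all actives have a fitted effect of over 50% in size.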 In short, it runs like this: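 Concentration-dependent loss of intracellular ATP in human lymphoblastoid cells after 24 hr at 37 C, quantified by luciferase luminescence. AC50 derived from standard Hill equation.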
The nature of test [13]: qHTS assay for small molecule activators of the p53 signaling pathway (AID 651743; active = well fitted activation curve with a large enough effect in the signal ratio, not every such curve was filed as active; the % refers to the signal ratio; also: % of control where 0% means no effect). As to conditions: HCT-116 p53RE-bla, beta-lactamase FRET ratio, 16 h; activation: hits give high values. In short, it runs like this: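 Screen for p53 pathway agonists uses stably transfected p53RE-bla HCT-116 cells, 4,000 per well, treated 16 h at 37 C with compounds in DMSO.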
Test [14] can be described thus: qHTS assay for small molecule disruptors of the mitochondrial membrane potential - 1 hr assay (AID 651754; calls by dose curve; also: nearly all actives have a fitted effect of over 35% in size; also: potency is read from the fitted curve at half-maximal effect). An outline of the steps:
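Steps: seed HepG2 cells and let attach overnight; pin-transfer compound or vehicle; incubate 1 hr at 37C; add Mito-MPS dye for 30 min; read two-channel fluorescence for monomer and aggregate forms.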

Test [15] deals with Nuclear receptor ROR-gamma (Homo sapiens) (UniProt P51449). The experiment in a line: qHTS assay for small molecule antagonists of the retinoid-related orphan receptor gamma (ROR-gamma) signaling pathway (AID 651802).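 Also: CHO cells with doxycycline-induced ROR-gamma expression; luciferase reporter luminescence driven by ROR response element; % is scaled to controls: 0 for no effect and ±100 for the full control effect; nearly all actives have a fitted effect of over 60% in size.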 An outline of the steps:
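Antagonism is scored as a fall in luminescence from a RORE-luciferase reporter in CHO cells expressing ROR under a TET-inducible promoter, measured 16hr after doxycycline induction in the presence of compound.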

A short description of test [16]: qHTS assay for small molecule agonists of the antioxidant response element (ARE) signaling pathway measured by Nrf2-dependant transcriptional activity (AID 720636; active = well fitted curve in the direction sought with a large enough effect in the repeat runs; an effect the other way counts as inactive or inconclusive;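 also: HepG2 cells with an ARE-driven luciferase reporter; % of control where 0% means no effect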). In short, it runs like this:
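Attachment 6 hr at 37 C, then compound versus DMSO vehicle for 16 hr in ARE-luc HepG2 cells (1% dialyzed FBS); luminescence recorded 30 min after ONE-Glo addition at room temperature.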

The nature of test [17]: qHTS assay for small molecule agonists of the antioxidant response element (ARE) signaling pathway measured by Nrf2-dependant transcriptional activity - cell viability counter screen (AID 720653; active = well fitted curve in the direction sought with a large enough effect in the repeat runs; an effect the other way counts as inactive or inconclusive; also: % is scaled to controls: 0 for no effect and ±100 for the full control effect). The conditions noted are these: ARE-bla HepG2 viability, CellTiter-Glo ATP luminescence, 16 h; hits give low values. An outline of the steps:
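Cytotoxicity counter screen: intracellular ATP quantified by CellTiter-Glo luminescence in the same ARE-bla HepG2 plates, after 16 h compound exposure and a 2 h beta-lactamase substrate step.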

Test [18] is described as follows: Cellular Toxicity (caspase-3) HepG2 (AID 654).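 Also: cells exposed to compound for 16 hours before reading; 0% = DMSO alone and 100% = caspase signal from 100 µM tamoxifen.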 In short, it runs like this: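 qHTS, HepG2, 1500 cells/well, complete medium; cpd 16 h 37 °C; Caspase-Glo 3/7, 20 min RT; lum. Norm: DMSO vs 100 uM tamoxifen; AC50 Hill fit.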
A short description of test [19]: Cellular Toxicity (caspase-3) MRC-5 (AID 659).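 Also: 0% = DMSO basal and 100% = 10 µM staurosporine.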 An outline of the steps:
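Concentration-dependent caspase 3/7 activation is measured in human normal lung fibroblasts (MRC-5) following 16-hour treatment. AC50 values come from standard Hill-equation modeling of luminescence normalized to DMSO and 10 uM staurosporine.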

Test [20] has as its target Vitamin D3 receptor (Homo sapiens) (UniProt P11473). Kind of test: qHTS assay for small molecule agonists of vitamin D receptor signaling (AID 588543; calls by dose curve;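 also: 0% = DMSO basal and 100% = reference agonist control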). An outline of the steps:
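Reporter cells (HEK293T, VDR-UAS-bla) were seeded in medium with 2% charcoal-stripped serum and incubated 5 h, then compounds in concentration series were added for 16 h at 37 °C. Stimulation was scaled between DMSO basal and 50 nM 1α,25-dihydroxyvitamin D3.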

Each structure is given as a SMILES string. Where “and” joins values, the source holds several entries; their conditions need not be identical. Equal entries are not always repeated. A number with no mark means an inactive call. Results filed as inconclusive are left out. Calls of active or inactive are those of the source. Unless noted, calls follow the shape of the dose curve; as a rule, active = well fitted curve in the direction sought with a large enough effect; inconclusive = small, poorly fitted or top-dose-only effect, or another doubt; inactive = no such curve, though single readings can be large; an effect the other way counts as inactive or inconclusive.

Chain of Vitamin D3 receptor (Homo sapiens) (P11473 whole entry, looked up): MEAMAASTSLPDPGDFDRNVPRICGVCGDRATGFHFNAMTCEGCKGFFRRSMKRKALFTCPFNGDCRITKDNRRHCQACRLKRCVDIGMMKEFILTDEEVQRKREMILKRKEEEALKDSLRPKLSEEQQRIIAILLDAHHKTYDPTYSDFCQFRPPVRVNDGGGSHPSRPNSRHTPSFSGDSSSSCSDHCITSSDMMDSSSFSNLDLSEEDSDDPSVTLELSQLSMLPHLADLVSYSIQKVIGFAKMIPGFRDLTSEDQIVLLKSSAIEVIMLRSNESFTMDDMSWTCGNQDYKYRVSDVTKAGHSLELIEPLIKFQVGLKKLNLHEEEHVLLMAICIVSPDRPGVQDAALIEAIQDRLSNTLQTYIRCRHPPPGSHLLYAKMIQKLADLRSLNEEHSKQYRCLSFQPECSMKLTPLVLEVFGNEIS
Chain of Nuclear receptor ROR-gamma (Homo sapiens) (P51449 whole entry, looked up): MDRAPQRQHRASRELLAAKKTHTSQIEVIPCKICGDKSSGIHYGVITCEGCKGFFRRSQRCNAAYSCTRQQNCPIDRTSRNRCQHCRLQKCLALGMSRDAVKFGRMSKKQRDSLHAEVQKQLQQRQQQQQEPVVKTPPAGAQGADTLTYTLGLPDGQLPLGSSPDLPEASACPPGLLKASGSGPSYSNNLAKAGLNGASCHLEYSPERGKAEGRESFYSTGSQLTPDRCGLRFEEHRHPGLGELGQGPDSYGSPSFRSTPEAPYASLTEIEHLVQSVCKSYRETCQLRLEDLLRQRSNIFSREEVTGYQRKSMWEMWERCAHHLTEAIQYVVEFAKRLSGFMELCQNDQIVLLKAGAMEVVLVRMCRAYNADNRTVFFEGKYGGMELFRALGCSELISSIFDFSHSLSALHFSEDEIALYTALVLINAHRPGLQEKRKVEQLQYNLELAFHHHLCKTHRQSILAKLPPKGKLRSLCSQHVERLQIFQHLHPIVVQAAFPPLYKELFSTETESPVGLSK

For the compound `CN=C=O`, the Potency result in test [1], in test [4], in test [6], in test [7], in [8] and in test [9] was “inactive” throughout. For the same compound, the Potency result in test [10], in [11], in test [12], in [14], in [15] and in test [16] was “inactive” each time. The compound was called inactive in test [2] and in test [5]. Also, the caspase-3 activation in test [3] is 1.04%. In [13], the activation is -2.98%. The max response in [17] was -4.34%.

`CC(=O)CCC(C)=O`: the Potency entry in test [1], in test [4], in test [6], in test [7], in [8] and in test [9] was “inactive” throughout. Also, the Potency entry in [11], in test [14] and in [16] was “inactive” in each case. Moreover, the compound was called inactive in [18], in [19], in [2] and in [20]. Besides, in test [3], the caspase-3 activation is 0.261%. Moreover, the activation in [13] was 0.727%. The max response in test [17] is 0.0815%.

In the case of `ClCC(Br)CBr` (stereo not drawn), the Potency entry in [1], in test [4], in test [6], in [7], in test [8] and in [10] was “inactive” throughout. For the same compound, the Potency result in test [11], in test [12], in test [14], in test [15] and in test [16] was “inactive” throughout. Besides, the call in [18], in test [2], in [5] and in test [20] was inactive. For the same compound, the caspase-3 activation in [3] was 0.439%. Further, in test [13], the activation is -3.3%. The max response in [17] is 3.72%.

Take `CCN(CC)N=O`: the Potency result in test [1], in [4], in [6], in test [7], in test [8] and in [9] was “inactive” each time. The Potency result in test [11], in test [12], in [14], in [15] and in test [16] was “inactive” throughout. Moreover, the result in [18], in test [19], in test [2], in test [5] and in test [20] was inactive. Besides, the caspase-3 activation in test [3] was 1.39%. In addition, the activation in test [13] was -1.39%. In addition, the max response in test [17] is 2.46%.

In the case of `Cc1ccc(N)cc1N`, the Potency result in [1], in test [7], in test [8], in [9], in [10] and in test [11] was “inactive” throughout. Moreover, the Potency entry in test [12], in [15] and in [16] was “inactive” in each case. Moreover, the compound was classed as inactive in test [18], in test [19], in test [5] and in test [20]. For the same compound, the caspase-3 activation in [3] is 0.128%. Besides, the activation in [13] was -3.51% and -0.675%. The Potency in test [14] is 23.7 µM (active). Moreover, the max response in test [17] was 0.265% and 5.03%.

In the case of `Clc1cccc(Cl)c1`, the Potency result in test [1], in test [4], in test [6], in test [7], in test [8] and in test [9] was “inactive” each time. The Potency entry in [10], in test [11], in [12], in test [14], in test [15] and in [16] was “inactive” throughout. The outcome in test [18], in test [19], in test [2], in test [5] and in test [20] was inactive. Also, in test [3], the caspase-3 activation is 1.04%. The max response in test [17] was -2.71%.

As to `Cc1ccc(N)cc1Cl`, the Potency result in test [1], in test [4], in test [6], in [7], in test [8] and in [9] was “inactive” in each case. For the same compound, the Potency result in test [10], in test [11], in [12], in test [14] and in test [16] was “inactive” in each case. Also, the compound was called inactive in test [18], in test [19], in test [2], in test [5] and in [20]. In addition, in [3], the caspase-3 activation was 0.465%.
